# Rows were chosen to be rich in hits. Some 1.6% of all compounds tested hit in one or more screens of this group.
# KCNQ2 pot: KCNQ2 (rat) channel potentiation. O88943. CHO-K1 KCNQ2, FluxOR thallium flux fluorescence; stronger effect = higher value. B-score at 10 µM. actives 0.54% (n = 310,000);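 active = fluorescence ratio B-score at least 3 SD of library B-scores, with initial fluorescence B-score within 3 of them, cut at about 5.3 in these data; same plate scores as AID 2156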;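 note: B-score of peak minus minimum over baseline fluorescence ratio after K+ and Tl+ stimulus; positive B-score means potentiation of KCNQ2 with more thallium influx and brighter signal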
# Target sequence (O88943 whole entry, looked up): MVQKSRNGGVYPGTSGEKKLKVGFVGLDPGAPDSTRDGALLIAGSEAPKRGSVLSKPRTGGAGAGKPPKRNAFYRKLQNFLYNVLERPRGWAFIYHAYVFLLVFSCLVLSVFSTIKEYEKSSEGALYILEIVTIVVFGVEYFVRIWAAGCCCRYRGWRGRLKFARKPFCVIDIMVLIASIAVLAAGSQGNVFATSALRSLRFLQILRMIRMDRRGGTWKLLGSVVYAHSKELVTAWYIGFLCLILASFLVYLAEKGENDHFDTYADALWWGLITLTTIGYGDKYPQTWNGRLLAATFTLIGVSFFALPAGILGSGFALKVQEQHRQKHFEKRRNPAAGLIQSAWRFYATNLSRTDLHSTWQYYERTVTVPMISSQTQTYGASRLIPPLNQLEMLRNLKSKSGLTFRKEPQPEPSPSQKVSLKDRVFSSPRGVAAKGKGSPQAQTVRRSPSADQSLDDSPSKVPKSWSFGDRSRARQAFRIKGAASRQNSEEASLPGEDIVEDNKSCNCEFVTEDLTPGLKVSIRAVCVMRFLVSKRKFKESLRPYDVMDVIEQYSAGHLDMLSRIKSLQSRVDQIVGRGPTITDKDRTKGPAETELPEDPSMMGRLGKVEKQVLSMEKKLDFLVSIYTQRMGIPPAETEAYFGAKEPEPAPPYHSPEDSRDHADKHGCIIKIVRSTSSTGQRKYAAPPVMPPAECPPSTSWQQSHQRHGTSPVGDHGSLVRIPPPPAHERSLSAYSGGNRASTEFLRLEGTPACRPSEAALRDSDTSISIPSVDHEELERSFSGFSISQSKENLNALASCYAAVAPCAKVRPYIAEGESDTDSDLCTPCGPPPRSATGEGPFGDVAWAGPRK
# KCNQ2 block: KCNQ2 (rat) channel inhibition | B-score at 10 µM | CHO-K1 KCNQ2, FluxOR thallium flux, 20 min; stronger effect = lower value | actives 1.1% (n = 310,000) | O88943;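 active = fluorescence ratio B-score at most minus 3 library SDs, with starting brightness B-score within 2 library SDs, cut at about -5.5 in these data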
# Hits are given with their value; – = inactive; · = no result shown.
SMILES,KCNQ2 pot,KCNQ2 block
CC[C@H](NC(=O)c1c(C)c(-c2ccccc2)nc2ccccc12)c1ccccc1,–,-11
CCOC(=O)C1=C(c2ccccc2)N(C)C(=O)NC1c1ccc(OC(F)F)c(OC)c1 (configuration not stated),–,-5.56
C[C@@H]1CC=C[C@H]2[C@H]1C(=O)N(Cc1ccccc1)[C@H]2c1ccc(-c2ccc(F)cc2)cc1F,·,–
N=c1ncn(Cc2ccccc2)c2nc(SCCOc3ccccc3)[nH]c12,–,–
Cc1ccc(S(=O)(=O)N2CCN(c3cccc(C)c3)CC2)cc1,–,–
C#CCOC(=O)CCCC(=O)NCCCCCCCC,–,–
Cc1cc(C(=O)NCC(C)(C)N2CCOCC2)c(C)o1,·,–
COc1ccc(C(CNC(=O)C(=O)NC2CCCC2)N2CCN(C)CC2)cc1 (configuration not stated),–,–
COc1ccccc1CNC(=O)COC(=O)C1CCN(S(=O)(=O)c2ccccc2)CC1,·,–
Cc1ccc2c(c1)cc1c(=O)n(CC(=O)N3CCCC3)nc(C)n12,–,–
OC(COC(c1ccc(Cl)cc1)c1ccc(Cl)cc1)CN1CCc2ccccc2C1 (configuration not stated),·,–
Cc1ccc(-c2cc(C(F)F)n3ncc(C(=O)N4CCc5ccccc5C4)c3n2)cc1,·,–
N#Cc1ccccc1S(=O)(=O)c1ccccc1C(=O)Nc1ccccc1,–,–
Cc1cc(OCc2cc(C(=O)N(C)C3CCOC3)no2)cc(C)c1Cl (configuration not stated),–,–
CC(C)(C)n1nnnc1C(c1ccncc1)N1CCCCCC1 (configuration not stated),·,–
CCOC(=O)CCSc1nc(C)cc(C(F)(F)F)c1C#N,–,-5.74
O=S(=O)(c1ccc(NC(=S)N/N=C/c2ccc(O)c(O)c2)cc1)N1CCOCC1,·,–
N#Cc1c(/N=C/c2cccs2)sc2c1CCCCC2,–,-6.1
Cc1ccc(NC(=O)c2cccs2)cc1,–,–
O=C(Nc1ccccc1C(=O)NCCc1ccc(O)cc1)c1ccco1,–,–
Cc1ccc(S(=O)(=O)NCC(C)n2cncn2)cc1C (configuration not stated),–,–
COc1cc(N/N=C/c2ccc(N(C)C)cc2)ncn1,·,–
COC(=O)Cn1cnc2c(nnn2-c2cccc(OC)c2)c1=O,–,–
COC(=O)c1ccc2c(=O)n(CCCCCC(=O)N3CCN(c4ccccc4)CC3)c(=O)[nH]c2c1,–,–
NNc1nc2cc3c(cc2s1)OCCO3,·,–
SMILES,KCNQ2 pot,KCNQ2 block
Oc1c(Br)cc(Br)cc1C=NCc1ccccc1,·,–
C/C(CCC(C)C)=N\Nc1cc(C)c2ccccc2n1,–,-8.3
Cc1ccc(S(=O)(=O)c2c(C)nn(C(C)(C)C)c2OC(=O)CC(C)C)cc1,–,-7.6
O=C(NCc1n[nH]c(=S)n1-c1ccccc1Cl)c1ccc(S(=O)(=O)N2CCCCC2)cc1,·,–
Cc1ccccc1CNS(=O)(=O)c1csc(C(N)=O)c1,–,–
c1ccc(-c2cn(-c3ccccc3)c3ncnc(NCCCN4CCOCC4)c23)cc1,–,-5.6
CCOC(=O)/C(=C/c1ccc(OC(=O)c2ccncc2)cc1)C(C)=O,–,-5.7
COc1ccc(-c2noc(-c3ccccc3-c3ccccc3)n2)cc1,–,-6.6
Cc1cccc(OCC(=O)Nc2ccccc2N2CCN(C(=O)C(C)C)CC2)c1C,–,-5.8
N#C/C(=C/c1ccc(N2CCCCCC2)o1)c1ccc(F)cc1,–,-7
c1ccc(-c2nc(NCCCN3CCOCC3)c3ccccc3n2)cc1,–,–
O=C(COC(=O)C1(c2ccc(F)cc2)CCCC1)Nc1ncc(C(F)(F)F)cc1Cl,–,-7
Cc1ccc(SCCNC(=S)Nc2cc(C)cc(C)c2)cc1,·,–
CCn1c(=O)c(C(=O)NCCc2ccc(OC)c(OC)c2)c(O)c2ccccc21,·,–
CCC1(c2ccc(Cl)cc2)NC(=S)N(c2ccc(C)cc2)N1 (configuration not stated),17,–
Cc1ccc(/C=C/C(=O)c2ccccc2)cc1,·,–
CCn1ccnc1CN(C)Cc1cn(-c2cc(C)ccc2C)nc1-c1ccccc1,–,-8.2
CCN=c1scc(-c2ccc(F)cc2)n1/N=C/c1ccccn1,–,–
C/C(CC(C)(C)c1ccccc1)=N\NS(=O)(=O)c1ccccc1,–,–
CN1CCN(NC(=O)c2cc(-c3ccc(Br)s3)nc3ccccc23)CC1,–,-5.69
COc1ccc(/C(C)=N/NC(=O)CNC(=O)CCc2ccccc2)c(OC)c1,·,–
CCC1(C)Cc2ccccc2-c2c1c(=O)n(Cc1ccccc1)c1nnnn21 (configuration not stated),–,-6.2
CCOC(=O)c1ccc(N2C(=O)C(C)=C(C)C2=O)cc1,·,–
O=C(Nc1cc(Cl)ccc1F)C1=COCCO1,·,–
CCCCNc1c(-c2ccc(SC(C)CC)cc2)nc2ccccn12 (configuration not stated),–,-7.1
COc1ccc(N(CC(=O)NN=C2CCN(C)CC2)S(=O)(=O)c2ccccc2)c(OC)c1,–,–
COCc1nnc(NC(=O)c2ccccc2Oc2ccccc2)s1,–,-6.14
CC1(C)CC(N2CCCC2)=CC(=[N+]2CCCCCC2)C1,–,–

# Bioassay records deposited in PubChem by Johns Hopkins Ion Channel Center.
